# hcDAF12 agonist = activates DAF-12 receptor from parasite H. contortus. HEK293 hcDAF-12 lit1-tk-luc reporter, luminescence; 0% DMSO, 100% Δ7-dafachronic acid. activation, % at 6.8 µM. 1.4% of 370,000 active;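 active = activation above the mean of all tested compounds plus 3 SD, cut at about 5.5% in these data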
# DAX1 inh-1 = inhibitors of DAX1 repression of SF-1 activated StAR promoter | HEK293T StAR-luciferase reporter, SF-1/DAX-1 repression relief | inhibition, % at 6.8 µM | 1.1% of 370,000 active;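 active = inhibition above the mean over all tested compounds plus 3 SD, cut at about 3.6% in these data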;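 note: higher inhibition means more luminescence from relief of DAX-1 repression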
# hgDAF12 agonist = hgDAF-12 agonism, primary luciferase screen; HEK293 GAL4-hgDAF12 UAS-luciferase reporter, agonist luminescence; normalized to butyrate control; activation, % at 6.8 µM; 1.8% of 370,000 active;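 active = activation above a cutoff set at the mean of all screened compounds plus 3 SD, cut at about 10% in these data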
# ssDAF12 agonist = activates DAF-12 receptor from parasite S. stercoralis; HEK293 ssDAF-12/GRIP1 lit1-tk-luc reporter, luminescence; % of 3 µM dafachronic acid response; activation, % at 6.8 µM; 1% of 370,000 active; AID 652126;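 active = activation above the mean over all tested compounds plus 3 SD, cut at about 0.9% in these data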
# DAX1 inh-2 = NR0B1 (DAX1) inhibition; 0.99% of 340,000 active; inhibition, % at 6.75 µM; P51843; HEK293 Gal4-DAX1 luciferase reporter, luminescence;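 active = inhibition above the mean over all tested compounds plus 3 SD, cut at about 4.2% in these data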;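 note: inhibition shows as a rise in luminescence from relieved DAX1 repression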
# Target sequence (P51843 207-470 limits assumed): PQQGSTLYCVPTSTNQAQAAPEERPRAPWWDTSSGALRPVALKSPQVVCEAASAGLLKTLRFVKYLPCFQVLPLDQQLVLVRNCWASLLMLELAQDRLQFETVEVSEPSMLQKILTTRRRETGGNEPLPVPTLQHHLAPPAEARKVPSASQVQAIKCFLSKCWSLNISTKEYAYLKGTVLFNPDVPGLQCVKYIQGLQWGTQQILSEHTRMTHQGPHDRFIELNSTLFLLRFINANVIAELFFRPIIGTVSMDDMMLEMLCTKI
# DAX1 inh confirm = confirmation of human DAX1 (NR0B1) inhibitors; HEK293T StAR-promoter luciferase reporter, SF-1/DAX-1 repression; inhibition, % at 6.8 µM; 87% of 2,400 active; shares compounds with DAX1 inh-1;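 active = inhibition above the average of every tested compound plus 3 SD, cut at about 3.8% in these data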;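 note: active compounds raise luminescence by relieving repression of the StAR reporter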
# SF1 AF2mut Luc = counter-screen for DAX1 inhibitors: nonselective inhibitors with SF-1 AF2 mutant; 78% of 2,400 active; HEK293 StAR-luciferase, luminescence; shares compounds with DAX1 inh-1; AID 652136; inhibition, % at 6.8 µM;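 active = inhibition above the mean of all tested compounds plus 3 SD, cut at about 3% in these data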
# LXRb hcDAF ctr = activates human LXR-beta, counter-screen for hcDAF-12 agonists. activation, % at 6.8 µM. 3,400 tested, under 10 active. HEK293 Gal4-LXR tk-luc reporter, luminescence, 24 h; normalized: DMSO 0%, positive control 100%. shares compounds with hcDAF12 agonist. AID 743027;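 active = mean percent activation of the reporter above a cutoff set as the average over tested compounds plus their standard deviation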
# Target sequence (P55055 whole entry, looked up, the tested form may be a part): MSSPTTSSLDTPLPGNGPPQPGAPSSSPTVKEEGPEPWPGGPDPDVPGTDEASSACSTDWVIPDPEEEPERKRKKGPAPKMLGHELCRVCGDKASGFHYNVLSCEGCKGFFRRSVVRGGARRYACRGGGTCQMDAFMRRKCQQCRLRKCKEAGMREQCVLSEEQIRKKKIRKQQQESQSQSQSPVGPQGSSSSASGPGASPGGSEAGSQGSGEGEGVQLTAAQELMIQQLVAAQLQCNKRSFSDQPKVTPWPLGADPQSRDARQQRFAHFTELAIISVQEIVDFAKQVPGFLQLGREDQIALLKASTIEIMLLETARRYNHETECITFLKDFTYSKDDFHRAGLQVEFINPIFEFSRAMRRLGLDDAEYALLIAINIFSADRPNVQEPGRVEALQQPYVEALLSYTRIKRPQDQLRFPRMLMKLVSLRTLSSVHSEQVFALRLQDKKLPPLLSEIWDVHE
# hcDAF12 ag = hcDAF-12 agonism, confirmation assay; AID 743032; activation, % at 6.8 µM; shares compounds with hcDAF12 agonist; HEK293 hcDAF-12 lit1-tk-luc reporter, luminescence; % of Δ7-dafachronic acid response; 61% of 3,400 active;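 active = mean activation across triplicate tests above the threshold derived from the earlier primary screen, cut at about 5.5% in these data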
# hgDAF12 conf = confirmation of H. glycines DAF-12 agonists; shares compounds with hgDAF12 agonist; HEK293 GAL4-hgDAF12 luciferase reporter, agonist mode; percent of butyrate response; activation, % at 6.8 µM; 80% of 3,300 active; AID 743050;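 active = mean activation over triplicate wells above the hit cutoff derived from the earlier primary screen, cut at about 11% in these data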
# LXRb DAF12 ctr = LXR-beta agonism as DAF-12 counter-screen | HEK293 Gal4-LXR luciferase reporter, 24 h | shares compounds with hgDAF12 agonist | activation, % at 6.8 µM | 3,300 tested, under 10 active;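 active = mean activation of the triplicate above a set limit carried over from the primary screen, none filed active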
# Numbers stand for hits; . = inactive; / = no result shown. In the library only some 4.1% were active in any assay of this set; here they are far more common.
SMILES,hcDAF12 agonist,DAX1 inh-1,hgDAF12 agonist,ssDAF12 agonist,DAX1 inh-2,DAX1 inh confirm,SF1 AF2mut Luc,LXRb hcDAF ctr,hcDAF12 ag,hgDAF12 conf,LXRb DAF12 ctr
C(=NOCc1ccccc1)c1ccccn1,.,6.0,17,.,.,6.1,2.9,/,/,14,.
O=C(Nc1ccc2c(c1)CCC2)Nc1ccccc1F,8.6,16,16,.,.,13,8.5,.,8.6,22,.
O=C(/C=C\Nc1ccc(Br)cc1)c1cccnc1,8.3,5.9,18.3,.,.,16.4,9.3,.,6.5,15.6,.
Cc1cc(NC2CCCC2)n2ncc(-c3ccccc3)c2n1,.,.,.,.,.,/,/,/,/,/,/
Cc1cc(N)n2nc(-c3ccccc3)cc2n1,12.4,5.8,20.1,1.7,.,16.4,8.2,.,6.9,18.9,.
CCCCCn1nnnc1C1(C)CN(S(C)(=O)=O)CC(=O)N1Cc1ccco1 (stereo not given),.,.,.,.,/,/,/,/,/,/,/
CCCCNC(=O)C1CCCN1C(=O)Nc1cccc(C)c1 (stereo not given),.,.,.,.,/,/,/,/,/,/,/
CCCN1CCN(C(=O)c2ccc(F)c(S(=O)(=O)N3CCOCC3)c2)CC1,.,.,.,.,.,/,/,/,/,/,/
Cc1cccc(NC(=S)NCCc2ccccc2)c1C,.,.,.,.,.,/,/,/,/,/,/
COCCOCCn1c(/C=C/c2ccccc2)nc2ccccc21,.,6.2,13,.,.,14,6.8,/,/,15,.
CCc1sc(C(=O)N2CCc3ccccc32)cc1C,10,6.3,33,3.5,.,11,6.6,.,7.2,21,.
COc1ccc(C(=O)NNC(=S)Nc2ccccc2)cc1,.,10,17,.,.,16,12,/,/,15,.
CCOC(=O)N1CCN(C(=O)C[C@@H]2C[C@]3(C(=O)OCC)CCC4=C3N(CCC4)C2=O)CC1,.,.,.,.,/,/,/,/,/,/,/
O=C(NC(=S)Nc1ncccn1)c1ccc(Cl)cc1Cl,.,6.7,15.7,.,5.1,14.4,9.8,/,/,14.0,.
N/C(=N\OC(=O)/C=C/c1ccccc1)c1ccccn1,7.0,5.9,13,.,.,11,6.6,.,.,14,.
N#CCC[C@H]1CC[C@]2(CCCN(S(=O)(=O)c3ccccc3)C2)O1,.,.,.,.,/,/,/,/,/,/,/
O=C(NC1CCCCN(Cc2cccc(Cl)c2)C1=O)c1ccc(COc2ccccc2)cc1 (stereo not given),.,.,.,.,/,/,/,/,/,/,/
O=C(c1ccccc1)n1ccc(-c2cnc(-c3ccccc3)s2)n1,7.7,4.9,18,1.0,.,13,5.6,.,7.1,20,.
O=C(NCc1ccccc1)C(c1ccccc1)n1c(C2CC2)nc2ccccc21 (stereo not given),.,6.1,19.8,1.9,/,10.6,5.2,/,/,15.9,.
COc1cc(OC)cc(C(=O)Nc2nc3ccc(S(C)(=O)=O)cc3s2)c1,.,.,.,.,.,/,/,/,/,/,/
Cc1ccc(N(CC(=O)NCc2ccco2)C(=O)CCC(=O)Nc2ccccn2)c(C)c1,.,.,.,.,.,/,/,/,/,/,/
CC(C)C[C@H]1COc2c(Cl)cccc2S(=O)(=O)N1Cc1cccc(Cl)c1,.,.,.,.,/,/,/,/,/,/,/
O=C(/C=C/Nc1cccc(O)c1)c1ccccc1,7.0,6.6,.,.,.,12.5,6.0,.,12.6,/,/
COc1ccc(CNC(=O)CN2CCC(NC(=O)c3cccc(OC)c3)CC2)cc1,.,.,.,.,.,/,/,/,/,/,/
Fc1ccccc1SCc1nnc(-c2ccccc2Br)o1,.,6.5,14.3,.,.,16.3,7.3,/,/,20.0,.
SMILES,hcDAF12 agonist,DAX1 inh-1,hgDAF12 agonist,ssDAF12 agonist,DAX1 inh-2,DAX1 inh confirm,SF1 AF2mut Luc,LXRb hcDAF ctr,hcDAF12 ag,hgDAF12 conf,LXRb DAF12 ctr
CNS(=O)(=O)c1cccc(C(=O)OCC(=O)Nc2ccc(-c3nc4ccc(C)cc4s3)cc2)c1,/,/,/,/,.,/,/,/,/,/,/
Cc1cccc(NC(=O)c2cc(-c3cc(C)c(C)cc3O)n[nH]2)c1,.,.,.,.,.,/,/,/,/,/,/
COc1ccc(-c2nnc(SCc3c(F)cccc3F)n2N)cc1,.,7.5,13.5,.,/,14.2,6.2,/,/,15.1,.
Nc1ccccc1C(=O)Nc1nccs1,.,.,.,.,.,/,/,/,/,/,/
COc1ccc(-c2cn3cc(C)ccc3n2)cc1Br,14,6.9,20,1.2,.,19,8.2,.,6.5,20,.
CC(=O)c1cccc(NC(=O)c2cc(-c3ccncc3)nc3ccccc23)c1,.,.,.,.,.,/,/,/,/,/,/
N/C(=N\OC(=O)c1ccccc1Cl)c1ccccc1,17,6.1,18,3.3,.,19,11,.,26,/,/
CN(C(=O)c1ccco1)c1nc2c(s1)CCCC2,8.6,5.1,12,1.6,.,16,6.4,.,8.3,/,/
O=C(Nc1cccnc1)c1ccc(C(=O)Nc2cccnc2)cc1,.,.,.,.,.,/,/,/,/,/,/
COc1ccccc1Cc1c(-c2cccc(Cl)c2)nc2ccc(Cl)cn12,.,.,.,.,/,/,/,/,/,/,/
Cc1ccccc1CS(=O)(=O)Cc1ccc(C(=O)Nc2ccccc2C)o1,.,.,.,.,/,/,/,/,/,/,/
Cc1ccc(C(=O)N=c2sccn2C)cc1C,14,10,12,1.6,.,11,7.2,.,11,/,/
CC(C)(C)c1ccc(-c2nnc(SCC(=O)Nc3ccc4cn[nH]c4c3)n2-c2ccc(Cl)cc2)cc1,.,.,.,.,/,/,/,/,/,/,/
O=C(NCCc1ccccc1)c1ccccc1F,6.7,3.8,15,.,.,/,/,.,.,14,.
COc1cccc2[nH]c(-c3ccccn3)nc12,6.4,7.2,18,.,/,8.6,5.6,/,/,16,.
Cn1c(C(=O)Nc2ccc3c(c2)OCCO3)cc2sccc21,9.7,6.9,15,1.2,.,8.8,6.8,.,.,18,.
O=S1(=O)c2ccc(N3CCCC3)cc2Oc2ccccc2CN1Cc1cn(Cc2ccc(C(F)(F)F)cc2)nn1,.,.,.,.,/,/,/,/,/,/,/
O=c1c2ccccc2nnn1CSc1ccccc1F,5.9,6.5,14,.,.,11,5.3,/,/,15,.
O=C(O)c1cc(N/N=C/c2ccc3c(c2)OCCO3)ccc1Cl,.,4.6,17,.,.,13,6.0,/,/,23,.
Cc1nc(-c2ccccc2)sc1-c1ccnn1C,8.8,6.2,15.9,.,.,15.0,7.9,.,5.8,18.1,.

# High-throughput results deposited in PubChem BioAssay by The Scripps Research Institute Molecular Screening Center.
